High-throughput results from PubChem.
GLP-1R inv ag: acts as inverse agonist at human GLP-1 receptor; HEK293 GLP-1R CRE-luciferase, luminescence, 24 h; GLP-1R form is constitutively active; Potency, µM (doses to about 38.3 µM), usual class: inhibitors; 410,000 tested, 1.6% active; AID 624417; P43220; note: nearly all actives have a fitted effect of over 55% in size
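Constitutively active GLP-1R drives a cAMP-responsive luciferase in stably transfected HEK293 cells; test compounds are added after overnight (12 h) attachment and left 24 hr, and signal loss in luminescence marks inhibition.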
PTHR1 ag: agonists of human PTHR1 parathyroid hormone receptor. 410,000 tested, 0.075% active. Potency, µM (doses to about 115 µM), hits mostly activators. HEK293 GP2 PTHR1 cells, GloSensor cAMP luminescence, 1 h. Q03431; note: nearly all actives have a fitted effect of over 55% in size
Target sequence (Q03431 whole entry, looked up): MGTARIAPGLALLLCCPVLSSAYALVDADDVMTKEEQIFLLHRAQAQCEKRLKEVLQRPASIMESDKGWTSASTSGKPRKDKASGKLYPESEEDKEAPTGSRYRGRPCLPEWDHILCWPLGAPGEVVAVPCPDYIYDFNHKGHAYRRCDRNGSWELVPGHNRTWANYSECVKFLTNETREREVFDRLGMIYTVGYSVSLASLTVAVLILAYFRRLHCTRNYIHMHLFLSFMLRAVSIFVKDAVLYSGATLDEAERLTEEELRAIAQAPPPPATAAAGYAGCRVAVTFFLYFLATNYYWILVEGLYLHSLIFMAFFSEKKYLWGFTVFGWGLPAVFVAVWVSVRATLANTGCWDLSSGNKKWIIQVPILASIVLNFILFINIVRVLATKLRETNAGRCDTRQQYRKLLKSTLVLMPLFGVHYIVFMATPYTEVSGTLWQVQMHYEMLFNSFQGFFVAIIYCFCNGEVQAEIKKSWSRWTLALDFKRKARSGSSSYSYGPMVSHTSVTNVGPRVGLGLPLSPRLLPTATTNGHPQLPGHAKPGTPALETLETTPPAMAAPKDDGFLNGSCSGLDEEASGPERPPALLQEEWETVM
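HEK-293-derived GP2 cells expressing PTHR1 and a GloSensor cAMP reporter, 3,000/well, plated overnight, given luciferin plus IBMX (each 0.5 mM as added) for 1 h at 37 °C, then compound for 1 h at 37 °C. Luminescence was read after 15 min at room temperature.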
TSHR antagonist: blocks TSH signaling through the human TSH receptor; P16473; TSHR-expressing cells, TSH-stimulated cAMP HTRF, 2 h; hits give low values; activity change, negative = inhibition, % at 11.5 µM; 330,000 tested, 0.2% active;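 active = activity change below a set negative limit, meaning inhibition stronger than a set level, cut at about -70% in these data; inconclusive = activity change between two set negative limits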
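TSHR-expressing cells, 200/well, pre-treated with compound, then stimulated with EC80 TSH (4nM final) for 2 hours at 37 deg C. cAMP measured by competitive HTRF: anti-cAMP cryptate antibody in lysis buffer plus cAMP-d2, read after 30 minutes at room temperature.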
HEK293 tox: cytotoxicity in counter-screen for GLP-1R inverse agonists. HEK293 cAMP-luciferase reporter cells, luminescence, 24 h. Potency, µM (series often up to 38.3 µM), most hits filed as inhibitors. 410,000 tested, 0.13% active. AID 624418;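 note: loss of luciferase light is scored as toxicity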
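Compound-treated cells are incubated 24 hr at 37 deg C under 5% CO2 after a 12 hour attachment period, then luciferase detection reagent is added and luminescence is measured following 12 min at room temperature; lowered signal indicates toxicity.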
GLP1R ag: activates the human GLP-1 receptor | P43220 | HEK293 GLP-1R CRE-luciferase, luminescence, 4-6 h; cells express a hypersensitive GLP-1R form | Potency, µM (series often up to 45.6 µM), most hits filed as activators | 380,000 tested, 0.007% active
Of the large screens only hits and unclear results are named; the others gave an inactive call. In the library only some 1.8% were active in any assay of this set; here they are far more common. Unless noted, calls come from the whole dose curve; as a rule, active = well fitted curve in the direction sought with a large enough effect; inconclusive = small, poorly fitted or top-dose-only effect, or another doubt; inactive = no such curve, though single readings can be large; an effect the other way counts as inactive or inconclusive.

C=CCOc1ccc(CNc2ccc(NC(=O)CCC)cc2)cc1OCC	GLP-1R inv ag inconclusive
CC(=O)C1=C(O)C(=O)N(c2cc(C(C)(C)C)on2)C1c1ccc(Br)cc1 (centres undefined)	GLP-1R inv ag 8.9µM
COc1ccc(CCNC(=O)c2cccc(S(=O)(=O)N3CCCCC3)c2)cc1	GLP-1R inv ag inconclusive
CN1/C(=C\C(=O)Nc2ccc(Cl)cc2)C(C)(C)c2ccccc21	GLP-1R inv ag 10µM
CSc1ccc(CC2C(=O)Nc3ccccc32)cc1 (centres undefined)	none (no result: TSHR antagonist, GLP1R ag)
CC(=O)N1CCc2c(sc3c2c(=O)n(-c2ccccc2)c(=O)n3CC(=O)Nc2ccccc2C)C1	none (no result: TSHR antagonist)
CCN1CCN(C(c2cccnc2)c2c(NC(=O)c3ccco3)sc(C)c2C)CC1 (centres undefined)	GLP-1R inv ag inconclusive
Cc1cc(NC(=O)CCCSc2nc(-c3ccco3)cc(C(F)(F)F)n2)n(-c2ccccc2)n1	GLP-1R inv ag 8.9µM
CCOc1ccc(C(=O)OC2CCN(C)CC2)cc1	GLP-1R inv ag 4µM
OCC1OC(n2ccc3c2ncn2ncnc32)C(O)C1O (centres undefined)	GLP-1R inv ag 7.9µM (no result: TSHR antagonist)
COc1ccc(CNC(=O)Nc2ccc3c(c2)N(C)C(=O)c2ccccc2S3)cc1	GLP-1R inv ag inconclusive (no result: TSHR antagonist, GLP1R ag)
Cc1ccccc1NC(NC(=O)c1cccs1)C(Cl)(Cl)Cl (centres undefined)	GLP-1R inv ag 7.9µM
CSC(=Nc1ccccc1)N=C(SCc1ccccc1)N(C)C	GLP-1R inv ag 3.5µM, HEK293 tox 5.6µM (no result: TSHR antagonist)
C=CCOc1cc(Cl)ccc1C(=O)NCCN(CC)CC	none (no result: GLP-1R inv ag, PTHR1 ag, TSHR antagonist, HEK293 tox)
Cc1ccc(S(=O)(=O)N2CCN(C(=O)CSc3ncc(C(F)(F)F)cc3Cl)CC2)cc1	GLP-1R inv ag 10µM
Cc1cc(OCC(O)CN2CCc3ccccc3C2)ccc1Cl (centres undefined)	GLP-1R inv ag 7.1µM
CCOc1ccc(CN2C(=O)c3ccccc3Sc3ccc(C(=O)NCc4ccc5c(c4)OCO5)cc32)cc1	none (no result: TSHR antagonist, GLP1R ag)
Cc1cccc(C)c1-n1ncc(C(=O)N2CCN(c3ncccn3)CC2)c1C1CCN(C(=O)OC(C)(C)C)CC1	none (no result: TSHR antagonist, GLP1R ag)
CC(C)c1ccc(NC(=O)C(c2ccccc2)N(C)C(=O)CCc2c[nH]c3ccccc23)cc1 (centres undefined)	GLP-1R inv ag 10µM (no result: TSHR antagonist)
COc1ccc(CNC(=O)CN(c2ccccc2OC)S(=O)(=O)c2ccc(C)cc2)cc1	GLP-1R inv ag inconclusive (no result: TSHR antagonist, GLP1R ag)
COc1ccc(-c2cc(C)no2)cc1S(=O)(=O)N1CCCN(Cc2ccc(F)cc2)C1	GLP-1R inv ag 7.1µM
CN(Cc1ccccc1)C(=O)c1cc2ccccc2o1	none
CCOC(=O)C(=CNc1ccc(-c2ccco2)c(Cl)c1)C(=O)OCC	none
CCCCC(F)(F)[C@@]1(O)CC[C@H]2[C@H](CC(=O)[C@@H]2CCCCCCC(=O)O)O1	none (no result: GLP-1R inv ag, PTHR1 ag, TSHR antagonist, HEK293 tox)
COc1ccc2sc(N(CCCN(C)C)C(=O)c3ccc(S(=O)(=O)N(C)Cc4ccccc4)cc3)nc2c1	GLP-1R inv ag inconclusive, HEK293 tox inconclusive
Cc1ccc(SCC(=O)NC2CC3CCC(C2)N3C)cc1 (centres undefined)	none
CCCCC1C2=C(CC(C)(C)CC2=O)OC2=C1C(=O)CC(C)(C)C2	GLP-1R inv ag 8.9µM
COc1ccc(C(=O)C2CCCN(Cc3cc(C)c(O)c(C)c3)C2)c(OC)c1 (centres undefined)	GLP-1R inv ag 4.47µM
Cc1ccccc1Nc1scc(-c2ccc(Cl)cc2)[n+]1-c1ccccc1C	GLP-1R inv ag 10µM
Cc1nn(CCCC(=O)Nc2cccc(F)c2)c(=O)c2c1sc1ccccc12	none (no result: TSHR antagonist, GLP1R ag)
COc1cccc(CC(=O)NC2CCCN(Cc3ccc(Cl)cc3)C2)c1 (centres undefined)	GLP-1R inv ag inconclusive
CCCn1c(=O)sc2cc(NC(=O)c3ccc(OC)c(Br)c3)ccc21	GLP-1R inv ag 10µM (no result: TSHR antagonist)
C[C@@H]1CN([C@@H](C)CO)C(=O)c2cc(NC(=O)c3ccccc3)ccc2O[C@@H](C)CCCCO[C@@H]1CN(C)Cc1ccc(C(F)(F)F)cc1	GLP-1R inv ag 11.2µM (no result: TSHR antagonist)
CC1CN(C(=O)CCC(=O)NCc2cccs2)c2ccccc2O1 (centres undefined)	none (no result: TSHR antagonist, GLP1R ag)
COc1ccc(OC)c(C2c3c(oc4ccc(C)cc4c3=O)C(=O)N2CCCN(C)C)c1 (centres undefined)	none (no result: TSHR antagonist, GLP1R ag)
C/C(=N\NC(=O)CN1CCCCC1)c1ccccc1O	GLP-1R inv ag inconclusive
